# Screening results as filed in PubChem BioAssay.
# This is a sample that favours compounds with a hit; in the whole collection about 10% have one here.
# VDR inhibitor: blocks the human vitamin D receptor | AID 504847 | 400,000 compounds, 0.93% hits | VDR-SRC2-3 peptide fluorescence polarization, 2 h | Potency, µM, hits mostly inhibitors
#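 Inhibition of the VDR/SRC2-3 peptide interaction is quantified by fluorescence polarization. Compounds (23 nl, pintool) incubate with the reagents for 2 hours at ambient room temperature.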
# CCT modulator: modulators of cytosolic chaperonin (CCT/TRiC) activity | purified chaperonin ATPase assay, HTRF ADP detection, 30 min | activity change, % (concentration not given with the values), hits read low | 360,000 compounds, 0.3% hits | AID 651819; in the data active = activity change below about -30%
#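 TRiC (40 or 20 nM final, by batch activity) in 30 mM Tris pH 7.4, 100 mM KCl, 5 mM MgCl2, 1 mM DTT was treated with compound at 76 uM single dose, then 10 uM ATP, 30 min at 37 °C. ADP was read by HTRF Transcreener.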
# Sfp PPTase inh: Sfp phosphopantetheinyl transferase inhibition; Potency, µM, actives largely listed as inhibitors; 310,000 compounds, 3.5% hits; Q9F4F7; Biochemical Sfp PPTase activity, qHTS;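 also: the enzyme is Sfp with the accession as filed and its product quenches rhodamine fluorescence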
#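 Step 1, compound plus 15 nM Sfp-PPTase, 15 min, room temperature. Step 2, add rhodamine-CoA (5 uM) and BHQ-2-YbbR (12.5 uM). Step 3, read 525/598 nm fluorescence at 0 and 30 min.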
# PLK1 PBD block: PLK1 (human) polo-box domain binding inhibition; Plk1 PBD binding of FITC phosphopeptide, fluorescence polarization; Potency, µM, most hits filed as inhibitors; 360,000 compounds, 2.8% hits; P53350; also: series mostly up to about 57 µM; nearly all actives have a fitted effect of over 65% in size
# Target sequence (P53350 whole entry, looked up, the tested form may be a part): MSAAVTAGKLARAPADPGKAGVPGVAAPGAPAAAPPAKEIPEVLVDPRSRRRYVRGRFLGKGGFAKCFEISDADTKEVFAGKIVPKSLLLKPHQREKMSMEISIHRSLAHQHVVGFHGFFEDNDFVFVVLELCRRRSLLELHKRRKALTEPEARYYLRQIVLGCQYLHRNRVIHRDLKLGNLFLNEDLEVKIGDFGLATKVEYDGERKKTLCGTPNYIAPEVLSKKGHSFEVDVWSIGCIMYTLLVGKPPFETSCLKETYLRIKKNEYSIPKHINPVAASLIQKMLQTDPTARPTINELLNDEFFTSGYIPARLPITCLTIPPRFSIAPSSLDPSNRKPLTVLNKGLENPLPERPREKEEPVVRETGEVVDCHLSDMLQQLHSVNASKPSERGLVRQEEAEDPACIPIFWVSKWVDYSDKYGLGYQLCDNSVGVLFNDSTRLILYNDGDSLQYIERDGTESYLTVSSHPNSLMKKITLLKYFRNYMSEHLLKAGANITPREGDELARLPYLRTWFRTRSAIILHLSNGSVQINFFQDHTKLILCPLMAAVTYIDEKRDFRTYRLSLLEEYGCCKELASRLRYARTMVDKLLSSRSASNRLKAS
# MmCpn inh: inhibitors of Methanococcus maripaludis chaperonin TRiC (MmCpn) | purified Mm-Cpn ATPase, ADP Transcreener TR-FRET | Potency, µM (top dose mostly 76.9 µM), hits mostly inhibitors | 330,000 compounds, 0.031% hits; also: nearly all actives have a fitted effect of over 80% in size
#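 TR-FRET (320 nm excitation; 590 and 665 nm emission) reports ADP made from 10 uM ATP by 25 nM enzyme; compounds were preincubated 10 min, reaction run 30 min, both at 37°C.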
# G9a block: inhibitors of human histone lysine methyltransferase G9a; G9a H3K9 monomethylation, AlphaScreen, 2 h; Potency, µM (doses to about 102 µM), most hits filed as inhibitors; 350,000 compounds, 8.8% hits; also: nearly all actives have a fitted effect of over 75% in size
#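 Chemiluminescent proximity detection of H3K9 monomethylation, read after 10 min bead incubation in the dark. Reaction: 20 nM G9a, 500 nM biotin-H3K9 peptide, 20 uM SAM cofactor, 2 h, room temperature, following 15 min enzyme-compound preincubation.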
# Sfp PPTase conf: Sfp phosphopantetheinyl transferase inhibition, confirmation; shares compounds with Sfp PPTase inh; Sfp PPTase enzymatic assay, qHTS titration; Potency, µM (titrated, usually from 114 µM), actives largely listed as inhibitors; 380 compounds, 79% hits
# A number is an active result; n = inactive; u = inconclusive; x = no result given; ! = not confirmed by another sample; [ ] = another dose, or the depositor's remark. Unless noted, calls follow the shape of the dose curve; as a rule, active = well fitted curve in the direction sought with a large enough effect; inconclusive = small, poorly fitted or top-dose-only effect, or another doubt; inactive = no such curve, though single readings can be large; an effect the other way counts as inactive or inconclusive.
SMILES,VDR inhibitor,CCT modulator,Sfp PPTase inh,PLK1 PBD block,MmCpn inh,G9a block,others
O=S(=O)(c1cccc(-c2csc(-c3cccnc3)n2)c1)N1CCCCC1,n,n,n,n,n,n[2.33 µM],
CCOC(=O)c1cc(NC(=O)c2ccc(OC)cc2)c(=O)n2c1oc1ccc(Cl)cc12,n,x,x,x,x,n,
O=C(Nc1cccc(F)c1)N1CC2(CCN(C(=O)c3ccncc3)CC2)C1,n,x,n,x,x,n[12.7 µM],
CSc1nccn1C(=O)c1ccccc1[N+](=O)[O-],u,n,39.8µM,u,n,35.5µM,
COc1ccccc1NC(=O)C1=C(C)Nc2nc(SCc3ccccc3)nn2C1c1cccnc1 (stereo not given),n,x,x,x,x,n,
O=C(Nc1ccc2nc3n(c(=O)c2c1)CCCC3)c1ccccc1F,n,n,n,n,n,n,
CCC(=O)/C=C1/Sc2ccc(OC)cc2N1CC,n,n,n,u,n,n,
CN(CCOc1ccccc1Cl)Cc1ccccc1,n,n,u,n,n,10µM,
CCSc1nc2ccccc2n1CC(N)=O,n,n,n,n,n,n,
O=S(=O)(CC(CN1CCCCC1)N1CCCCC1)c1ccccc1 (stereo not given),n,n,n,n,n,n,
O=C(O)C1Cc2c([nH]c3ccccc23)C(c2ccc3c(c2)OCO3)N1 (stereo not given),n,n,n,n,n,35.5µM,
Clc1ccccc1-c1nn2c(-c3ccncc3)nnc2s1,u,n,16µM,24µM,n,3.2µM,Sfp PPTase conf=13µM
COc1ccc(CNC(=O)C/C(C)=N/NC(=O)c2cc(OC)cc(OC)c2)cc1,x,x,n,x,n,n,
CCN1CCN(C(c2cccc(F)c2)c2c(O)cc(C)n(CCOC)c2=O)CC1 (stereo not given),n,x,x,x,x,u,
Cc1cc(C)c2c(N)c(S(=O)(=O)c3ccccc3)sc2n1,n,n,89.1µM,n,n,n[12.7 µM],
O=S(=O)(c1cccc(Cl)c1)N1CCN(c2nc(-c3ccccc3)nc3ccccc23)CC1,n,x,x,x,x,x,
O=C(COC(=O)c1cccc(OC(F)F)c1)NC(=O)NC1CCCCC1,n,n,x,n,n,n,
COC(=O)c1ccc2c(=O)n(CCCCCC(=O)NCc3ccc(OC)cc3)c(=O)[nH]c2c1,n,x,x,x,x,n,
COc1ccc(Cn2c3nc4ccccc4nc3c3c(=O)n(Cc4ccco4)cnc32)cc1,x,x,4.5µM,x,n,n[12.7 µM],
Cc1ccc(N2C(=O)CC(Sc3nc4ccccc4o3)C2=O)cc1Cl (stereo not given),n,n,50.1µM,n,n,11.2µM,
COc1ccc2nc(/N=C\N(C)C)sc2c1,n,n,n,n,n,u,
O=C(CSc1n[nH]c(-c2ccc(F)cc2)n1)N1CCN(c2ccc(F)cc2)CC1,n,x,x,x,x,n,
COC(=O)c1ccc(C(NC(=O)OCc2ccccc2)/C(F)=C/[C@@H](C)C(=O)N[C@@H](CO)Cc2ccccc2)cc1 (stereo not given in full),x,x,n,x,x,x,
CC1CCCCN1c1nnc(N)s1 (stereo not given),n,n,n,n,n,n,
CN1/C(=C\C(=O)c2cccc(S(=O)(=O)N3CCCCC3)c2)C(C)(C)c2ccccc21,n,n,n,n,n,n,
SMILES,VDR inhibitor,CCT modulator,Sfp PPTase inh,PLK1 PBD block,MmCpn inh,G9a block,others
COc1ccc(C(=O)Nc2cccc(C(=O)OCc3cc(=O)n4nc(C5CC5)sc4n3)c2)cc1,n,x,x,x,x,n,
CCN(CC)c1ccc(/C=C(\C#N)C(N)=S)cc1,n,n,u,n,n,20µM,
COc1ccc(-c2nnc(SCC#CCO)o2)cc1OC,n,n,n,u,n,16µM,
CCOc1ccc(NC(=O)CN(C)C(=O)c2ccccc2CCc2ccccc2)cc1OCC,n,n,x,n,n,56.2µM,
O=C(Cn1ncc2c3ccccc3n(Cc3cccc(Cl)c3)c2c1=O)NCc1cccs1,n,x,x,x,x,n,
COc1ccc(C(=O)NCc2oc(-c3ccccc3)cc2C(=O)O)cc1,n,n,25µM,n,n,u,
Cc1ccc(C)c(N2CCN(C(c3ccc(N(C)C)cc3)c3nnnn3C(C)(C)C)CC2)c1 (stereo not given),n,n,n,n,n,4.5µM,
CCN1CCc2nc(NC(=O)c3ccccc3)sc2C1,n,n,n,n,x,u,
CC(C)CCNC(=O)CSCc1cnn(-c2ccccc2)c1-n1cccc1,n,x,x,x,x,u,
CCOc1ccc(C2c3c(-c4ccc(C)cc4)n[nH]c3C(=O)N2c2ccc(Cl)cc2)cc1 (stereo not given),n,x,x,x,x,n,
COC(=O)c1cc2occc2n1CC(=O)Nc1ccc(C(C)C)cc1,n,x,x,x,x,n,
Cc1cccc(Nc2nnc(SC/C(O)=C(\C#N)c3nc4ccccc4[nH]3)s2)c1,n,n,n,n,n,16µM,
CCOC(=O)c1cnc(SCC(=O)Nc2ccc3c(c2)OCCO3)nc1N,n,n,n,n,n,n[2.33 µM],
CO/N=C/c1ccc(N2CCN(C(=O)c3ccc(F)cc3)CC2)c([N+](=O)[O-])c1,n,n,u,n,n,45µM,
CN(C)CCN(C(=O)CCS(=O)(=O)c1ccccc1)c1nc2c(F)cccc2s1,n,n,n,u,n,28µM,
Cc1cccc(-n2nc3c(c2NC(=O)CCCl)CSC3)c1,n,n,44.7µM,n,n,n[2.33 µM],
COc1ccc(/C=C2\Sc3ccc(C(=O)N4CCc5ccccc5C4)cc3N(C)C2=O)cc1,x,x,n,x,n,n,
COC(=O)C1=C(C)N(Cc2ccccc2)[C@]23O[C@](C(=O)OC)(C(=O)N2C1c1ccccc1)C(C(=O)OC)=C3C(=O)OC (stereo not given in full),x,x,n,x,x,x,
O=C1OC2(CCCCC2)OC(=O)C1=CNc1nccs1,n,n,n,n,n,50µM,
CCOC(=O)c1nn(-c2ccc(C)cc2)c(=O)c2c(N)scc12,13µM,n,3.5µM,n,n,1.3µM,Sfp PPTase conf=19µM
O=C(O)Cc1sc(Nc2ccc(Cl)cc2)nc1-c1cccs1,n,n,1.26µM,u,n,u,Sfp PPTase conf=59.1µM
Cc1ccc(S(=O)(=O)C(C#N)c2nc3ccccc3nc2N2CCCCC2)cc1 (stereo not given),x,x,n,x,n,44.7µM,
CCOC(=O)C1CCN(C(=O)c2ccc(SC)cc2OC)CC1,n,n,n,29.9µM,n,n,
CC(=O)NC(=S)Nc1ccc(NC(=O)COc2ccc(Cl)cc2)cc1,n,n,n,n,n,5.6µM,
COc1cc(C(=O)Nc2nc3c(s2)Cc2c(Br)ccc(OC)c2-3)cc(OC)c1OC,n,x,x,x,x,n,
CCN(CCCNC(=O)CN1N=C(c2ccc(OC)cc2)CCC1=O)c1cccc(C)c1,n,x,x,x,x,11.2µM,
O=C(Cn1cnc2cc([N+](=O)[O-])ccc2c1=O)NC1CCS(=O)(=O)C1 (stereo not given),n,n,u,n,n,50.1µM,
